Mot1-301 SUMO: blocks SUMOylation pathway, rescuing yeast Mot1-301 growth | AID 2716 | 320,000 compounds, 1% hits | growth rescue, % at 18.8 µM | S. cerevisiae Mot1-301 growth rescue, ATP luminescence, 38.5C; percent above DMSO median, 100 means doubled;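 active = every valid replicate shows activation above 250% relative to neutral control wells; inactive = the rest, any valid replicate at or below 250%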;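 also: OY570 slx delta 5 strain wells were the positive control but not used for scaling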
ALR inh: inhibitors of human sulfhydryl oxidase ALR; P55789; inhibition, % (test concentration not listed); purified ALR, DTT oxidation, H2O2 HRP-luminol luminescence; 290,000 compounds, 3.8% hits;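 active = mean replicate inhibition above about 79%, with every replicate also reaching it, limit read from the data; inconclusive = only one of the two criteria met; inactive = mean below limit and not every replicate reaching it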
Target sequence (P55789 whole entry, looked up): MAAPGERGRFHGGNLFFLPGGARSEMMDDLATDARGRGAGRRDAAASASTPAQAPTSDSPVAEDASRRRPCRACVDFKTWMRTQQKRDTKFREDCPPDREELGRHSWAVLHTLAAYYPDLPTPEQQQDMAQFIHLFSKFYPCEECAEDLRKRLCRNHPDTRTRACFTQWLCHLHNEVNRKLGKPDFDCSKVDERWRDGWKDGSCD
HIF act: HIF pathway transcriptional activation. activation, % at 7.5 µM (by protocol). U2OS HRE-luciferase reporter, luminescence; normalized: DMSO 0%, desferrioxamine 100%. 300,000 compounds, 0.32% hits;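 active = mean activation of at least 10% of the iron chelator positive control signal, with at least half of replicates also reaching 10%; inconclusive = mean and replicate majority disagree about reaching 10%; inactive = mean and most replicates under 10%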
AI-2 QS mod: modulators of Vibrio harveyi AI-2 quorum sensing system; Vibrio harveyi JMH597 AI-2 luminescence/OD600 ratio, 9 h; stronger effect = lower value; strain lacks LuxN and CqsS sensors; 0 = neutral-control median; activity change, % at 7.5 µM; AID 2094; 300,000 compounds, 0.4% hits; in the data active = activity change below about -75%, passing the limit was not always enough; inconclusive = no clear call, values can overlap the other calls;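 also: luminescence divided by OD600 gain over 9 h not by final OD600 alone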
* hit, by the source's call; u = inconclusive; x = not tested or not shown; ! = a repeat was not active. Hits are enriched below; roughly 4.8% of the tested compounds scored in any of these assays.

SMILES	Mot1-301 SUMO	ALR inh	HIF act	AI-2 QS mod
CCc1nc(SCC(=O)Nc2ccc(C(=O)O)cc2)n[nH]1	11	99*	0	31
CCC(=O)NCCSc1c[nH]c2ccccc12	131	56	0	-8
Oc1ccccc1N=Nc1nc(-c2ccccc2)c(-c2ccccc2)[nH]1	120	69	220*	-14
COc1ccc(NC(=O)CSc2nnc(N)s2)cc1	-2	-7	0	6
O=C(N/N=C/c1ccc(O)c(O)c1)N/N=C/c1ccc(O)c(O)c1	-3	100*	3	-4
CC(=O)N1CC(=O)N=C1SCC(=O)Nc1nc(-c2ccccc2)c(-c2ccccc2)s1	-10	99*	0	14
COc1cccc(NC(=O)COc2ncnc3sc(C)c(C)c23)c1	1	-7	-1	-76*
COCCn1c(SCC(=O)Nc2ccccc2OC)nc2c(oc3ccccc32)c1=O	-7	-2	0	1
Cc1cccc(Nc2nc(-c3cccs3)cs2)n1	-12	94*	1	6
COC(=O)c1ccc(CNS(=O)(=O)c2ccc3ccccc3c2)cc1	330*	0	0	6
COc1cc(/C=C2/C(=O)NN(c3ccc(C)c(Cl)c3)C2=O)cc([N+](=O)[O-])c1O	91	99*	0	25
CCOc1cccc(/C=N/Nc2nc(N3CCCC3)nc(N3CCCC3)n2)c1O	-11	-13	0	10
Cc1ccc2c(c1)-n1c(nc3ccccc3c1=O)C(Cc1ccccc1)NC2=O (stereo unspecified)	-7	-1	x	x
O=C(CSc1nc2ccccc2c(=O)n1-c1ccc(OC(F)F)cc1)NC1CC1	4	-1	x	x
CCN(CC)c1ccc(SS(=O)(=O)O)cc1	-16	99*!	0	15
CC1CCCCN1c1nnc(N)s1 (stereo unspecified)	9	53	0	-4
Nc1n[nH]c(N)c1N=Nc1ccc(F)cc1	18	86*	0	5
CCOC(=O)c1c(S(=O)(=O)NCc2cccs2)c(C)n(C)c1C	-5	-3	1	9
CCOC(=O)N1CCN(C2CCCN(C(=O)c3ccccc3C(F)(F)F)C2)CC1 (stereo unspecified)	x	x	1	14
Cc1ccc(NC(=S)NNc2ccc(C(=O)O)cc2[N+](=O)[O-])cc1C	411	99*	0	17
FC(F)(F)c1cnc(-c2cnc3c(-c4ccc(Cl)cc4)cnn3c2)c(Cl)c1	-8	-1	0	x
Cc1cc(O)c(C=O)c2c1C(=O)Oc1c(CO)c(O)c3c(c1O2)C(O)OC3=O (stereo unspecified)	-19	99*	x	x
CCNC(=O)Nc1cc(OC)c(OC)cc1C(=O)O	0	-9	-1	28
CCCCN(C(=O)C(C)Oc1ccc(Br)cc1)c1c(N)n(Cc2ccccc2)c(=O)[nH]c1=O (stereo unspecified)	-2	0	0	24
Cc1cc2ncn(S(=O)(=O)c3ccc(F)cc3)c2cc1C	1	5	0	3
SMILES	Mot1-301 SUMO	ALR inh	HIF act	AI-2 QS mod
O=C(O)CN1C(=O)/C(=C\c2cccc(OCc3ccccc3)c2)SC1=S	4	83*	2	14
CN(C(=S)NC(=O)C1CC1)c1ccc(O)cc1	-15	97*	x	x
COc1cc(NS(=O)(=O)c2ccc(NC(=S)NC(=O)C3CCCC3)cc2)nc(OC)n1	133	13	0	8
Cc1nc2c(C(=O)NCCC(C)C)c[nH]n2c(=O)c1Cl	-24	95*	0	36
N/C(=N\OC(=O)Nc1ccccc1)c1ncc([N+](=O)[O-])s1	2	-33	0	-88*
O=C(Nc1ccccc1)Nc1ccc(O)c2ccccc12	7	87*	0	19
Cc1cc(Nc2ccccc2)n(CCO)n1	-13	99*	0	20
Clc1cccc(-c2ccc(C3Nc4cccc5cccc(c45)N3)o2)c1	139	-12	x	x
